# Laboratory results taken from PubChem BioAssay (Tox21).
# Results filed as inconclusive are left out. Where a call stands in place of a potency, no number is given. Active and inactive are the calls of the source. The call rests on the fitted dose curve; in most records, active means well fitted cell-killing curve with a large enough effect in the repeat runs; inconclusive means weak or mixed curves; inactive means no such curve, though single readings can be large or run the other way.
# Assay: qHTS assay for identifying genotoxic compounds that show differential cytotoxicity against isogenic chicken DT40 cell lines with known DNA damage response pathways - Rad54/Ku70 mutant cell line (AID 743015); further: nearly all actives have a fitted effect of over 60% in size
# Conditions: DT40 Rad54/Ku70 mutant viability, CellTiter-Glo, 40 h; series mostly up to 66.8 µM
# Source text: National Center for Advancing Translational Sciences [NCATS]
# NIH Chemical Genomics Center [NCGC]
# U.S. Environmental Protection Agency [EPA]
# National Institutes of Environmental Health Sciences [NIEHS]
# National Toxicology Program [NTP]
# U.S. Food and Drug Administration [FDA]
# DNA repair pathways play a critical role in cellular homeostasis by repairing DNA damage induced by endogenous processes and xenobiotics. Isogenic chicken DT40 cell lines deficient in different DNA repair pathways can be used to identify genotoxic compounds and aid in characterizing the nature of the DNA damage induced. Two DNA repair-deficient cell lines with disrupted genes, Rad54/Ku70 or Rev3, were used to screen the Tox21 10K compound library. Possible genotoxicity was based on the presence of a significant increase in cytotoxicity in one or more of the DNA repair-deficient cell lines compared to that observed in the parental DNA repair-proficient cell line. CellTiter Glo viability assay (Promega, Madison, WI) was used to measure cell viability in these cells after compound treatment. This assay includes the data from the Rad54/Ku70 mutant cell line.
# Tox21 Assay Protocol Summary:
# 300 DT40 mutant cells in 5 uL/well were dispensed into white, solid-bottom 1536-well plates using a Multidrop Combi (ThermoFisher Scientific, Waltham, MA) dispenser. After the assay plates were incubated at 37 C/5% CO2 for approximately 0.5 hour, 23 nL of compounds dissolved in DMSO, positive controls or DMSO only was transferred into the assay plate by a pintool work station (Kalypsys, San Diego, CA). The assay plates were incubated at 37 C/5% CO2 for 40 hours. After 5 uL per well of CellTiter-Glo reagent was added into each well of the assay plates, the plates were incubated for 30 min at room temperature and the luminescence intensity of the plates was measured using a ViewLux (PerkinElmer, Shelton, CT) plate reader.
# Potency means the concentration at half of the fitted maximal effect.
row,SMILES,Potency
1,COc1cc2c(Nc3ccc(Br)cc3F)ncnc2cc1OCC1CCN(C)CC1,6.68 µM (active)
2,CC(C)CCCCCCOC(=O)C1CCCCC1C(=O)OCCCCCCC(C)C (stereo not given),inactive
3,CC(=O)OC(C)c1ccccc1 (stereo not given),inactive
4,C1CCN2C[C@@H]3C[C@@H](CN4CCCC[C@@H]34)[C@H]2C1,inactive
5,O=C(Oc1ccccc1C(=O)O)c1ccccc1O,inactive
6,CCN(Cc1cccc(S(=O)(=O)O)c1)c1ccccc1,inactive
7,CCCCOC(=O)C(C)OC(=O)CCC (stereo not given),inactive
8,Nc1cc(S(=O)(=O)O)ccc1S(=O)(=O)O,inactive
9,C=C[Si](C)(C)O[Si](C)(C)C=C,inactive
10,Cc1ccccc1OCC1CO1 (stereo not given),inactive
11,C=CCOCC(O)CCl (stereo not given),inactive
12,O=S(=O)(O)SSS(=O)(=O)O,inactive
13,CCCCC(CC)C(=O)OC(C)C (stereo not given),inactive
14,C=CCOc1c(Br)cc(Br)cc1Br,inactive
15,CC(=O)OC(C(=O)c1ccccc1)c1ccccc1 (stereo not given),inactive
16,CC(C)CCO,inactive
17,CCCCCCCC[Si](OCC)(OCC)OCC,inactive
18,CC(=O)/C=C/c1ccco1,inactive
19,Cn1c(=O)c2c(ncn2CC2OCCO2)n(C)c1=O,inactive
20,Cc1nc2ccccc2c(=O)o1,inactive

row,SMILES,Potency
1,CC(C)(C)NCCO,inactive
2,FC(F)(F)/C(=N\OCC1OCCO1)c1ccc(Cl)cc1,inactive
3,Nc1cc(Cl)cc(S(=O)(=O)O)c1O,inactive
4,CCCCCCCCC(=O)OCC,inactive
5,COC(=O)CCC(=O)O,inactive
6,CC(C)COC(=O)CCCCC(=O)OCC(C)C,inactive
7,O=[Si]=O,inactive
8,CCCCC(CC)COC(=O)c1ccccc1 (stereo not given),inactive
9,CC(C)=CC(C)(C)C,inactive
10,O=C(O)/C=C/c1ccccc1,inactive
11,CCC(C)N (stereo not given),inactive
12,CC(=O)c1ccc2c(c1)CCCC2,inactive
13,O=C(O)Cc1cccc(-c2cc(CCCCCCc3ccc(O[C@H]4O[C@H](CO)[C@@H](O)[C@H](O)[C@@H]4O)c(-c4cccc(CC(=O)O)c4)c3)ccc2O[C@H]2O[C@H](CO)[C@@H](O)[C@H](O)[C@@H]2O)c1,inactive
14,Nc1ccnc(=O)[nH]1,inactive
15,CCOC(=O)CC(CC(=O)OCC)(OC(C)=O)C(=O)OCC,inactive
16,NS(=O)(=O)c1cc2c(cc1Cl)NC(CC1CCCC1)NS2(=O)=O (stereo not given),inactive
17,CCCCCCCCCCCCC,inactive
18,COC(OC)C(C)c1ccccc1 (stereo not given),inactive
19,C=C(C)C(=O)OC1CC(C)CC(C)(C)C1 (stereo not given),inactive
20,O=c1cc(O)c(Cl)c[nH]1,inactive
